Five molecules from PubChem BioAssay (EPA / NIEHS) can be followed below.

Read-out in test [1]: Interleukin-8 (IL8), CXCL8 (gene 3576)
In words: BSK_3C_IL8: BioMAP Diversity Plus: 3C Assay for Interleukin-8 (IL8) Biomarker Activity (AID 2283020). Particulars: primary human endothelial cells (HUVEC); actives raise or lower the signal. In a few lines:
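ELISA read-out of IL-8 from human umbilical vein endothelium, measured 24 h after chemical dosing. Activity is expressed relative to DMSO negative control, with both increases and decreases fitted.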

Read-out in test [2]: Monokine induced gamma interferon (MIG), CXCL9 (gene 4283)
In words: BSK_3C_MIG: BioMAP Diversity Plus: 3C Assay for Monokine induced gamma interferon (MIG) Biomarker Activity (AID 2283021).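 On AC50: MIG protein level measured by immunoassay in the treated endothelial cultures.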 Particulars: primary human endothelial cells (HUVEC); actives raise or lower the signal. In a few lines: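 Read-out is ELISA detection of MIG on human umbilical vein endothelial cells, taken 24 h after dosing. Gain or loss of signal was scored relative to DMSO controls using bidirectional curve fitting.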

Test [3] can be described thus: BSK_3C_SRB: Viability Assessment in the BioMAP Diversity Plus: 3C Assay (AID 2283023).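 Further: fitted both ways against DMSO so a hit may be signal rise or drop.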 Particulars: primary human endothelial cells (HUVEC). In a few lines: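 Absorbance at 560 nm of sulforhodamine B-stained (0.1%) total protein served as a cytotoxicity readout in human umbilical vein endothelial cells, 24 h after chemical treatment. Signal was fitted bidirectionally relative to DMSO.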

Read-out in test [4]: Matrix Metallopeptidase 1 (MMP1), MMP1 (gene 4312)
In words: BSK_BE3C_MMP1: BioMAP Diversity Plus: BE3C Assay for Matrix Metallopeptidase 1 (MMP1) Biomarker Activity (AID 2283024). Particulars: primary human bronchial epithelial cells; actives raise or lower the signal. In a few lines: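 Human bronchial epithelial cells (BE3C system) exposed to compound for 24 h; MMP1 then quantified by ELISA. Activity was fitted in both directions relative to DMSO.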

Test [5] is described as follows: BSK_3C_Vis: BioMAP Diversity Plus: 3C Assay for Morphology Visualization (AID 2283025).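 Further: fitted both ways so gain or loss versus DMSO counts.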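 On AC50: light microscopy image of cell morphology used as background control.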 Particulars: primary human endothelial cells (HUVEC). In a few lines:
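Chemicals were added to primary human umbilical vein endothelium, cells were incubated 24 h, and morphology was then visualized by light microscopy. Gain or loss of signal was fitted bidirectionally relative to DMSO.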

Read-out in test [6]: Pselectin, SELP (gene 6403)
As to the kind of experiment: BSK_4H_Pselectin: BioMAP Diversity Plus: 4H Assay for Pselectin Biomarker Activity (AID 2283026). Particulars: primary human endothelial cells (HUVEC); actives raise or lower the signal. In a few lines:
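ELISA read-out of P-selectin on human umbilical vein endothelium after 24 h of dosing. Values derive from bidirectional fitting relative to DMSO. Parallel SRB protein staining flagged overt cytotoxicity.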

Test [7] is described as follows: BSK_4H_SRB: Viability Assessment in the BioMAP Diversity Plus: 4H Assay (AID 2283027).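 Further: cells exposed to compound for 24 h before staining.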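 On AC50: curves fitted both ways versus DMSO so AC50 may be loss or gain.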 Particulars: primary human endothelial cells (HUVEC). The procedure, abridged:
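Absorbance at 560 nm of SRB-stained total protein served as the viability read-out in confluent primary human umbilical vein endothelium 24 h after chemical treatment. Curves were fitted bidirectionally against DMSO as negative control.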

Test [8] is described as follows: BSK_BE3C_SRB: Viability Assessment in the BioMAP Diversity Plus: BE3C Assay (AID 2283028). Particulars: primary human bronchial epithelial cells. The procedure, abridged:
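Cells (human bronchial epithelial, primary) are treated with chemicals, and after 24 h the parallel cultures are fixed in 10% TCA. These are then stained with 0.1% SRB and read at 560 nm. Gain or loss of signal is fitted relative to DMSO.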

Read-out in test [9]: Thrombomodulin, THBD (gene 7056)
In words: BSK_3C_Thrombomodulin: BioMAP Diversity Plus: 3C Assay for Thrombomodulin Biomarker Activity (AID 2283029). Particulars: primary human endothelial cells (HUVEC); actives raise or lower the signal. The procedure, abridged: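 Read-out is ELISA of thrombomodulin on human umbilical vein endothelium 24 h after chemical dosing. Gain or loss of signal is scored relative to DMSO. Overt cytotoxicity is checked in parallel cultures by sulforhodamine B staining.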

Read-out in test [10]: Urokinase-type plasminogen activator receptor (uPAR), PLAUR (gene 5329)
In words: BSK_4H_uPAR: BioMAP Diversity Plus: 4H Assay for Urokinase-type plasminogen activator receptor (uPAR) Biomarker Activity (AID 2283030). Particulars: primary human endothelial cells (HUVEC); actives raise or lower the signal. In a few lines:
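Cell-surface uPAR ELISA signal, measured 24 h after dosing human umbilical vein endothelial cells, was analyzed with bidirectional fitting relative to DMSO. Parallel SRB staining of total protein tracked overt cytotoxicity.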

Read-out in test [11]: Vascular endothelial growth factor receptor 2 (Homo sapiens) (UniProt P35968)
As to the kind of experiment: BSK_4H_VEGFRII: BioMAP Diversity Plus: 4H Assay for Vascular endothelial growth factor receptor 2 (VEGFR2) Biomarker Activity (AID 2283031). Particulars: primary human endothelial cells (HUVEC); actives raise or lower the signal. The procedure, abridged:
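ELISA read-out of VEGFRII in primary human umbilical vein endothelium, taken 24 h after chemical treatment. Responses are expressed relative to DMSO, with bidirectional fitting.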

Read-out in test [12]: Human Leukocyte Antigen - DR isotype (HLADR), HLA-DRA (gene 3122)
As to the kind of experiment: BSK_BE3C_HLADR: BioMAP Diversity Plus: BE3C Assay for Human Leukocyte Antigen - DR isotype (HLADR) Biomarker Activity (AID 2283032). Particulars: primary human bronchial epithelial cells; actives raise or lower the signal. In a few lines: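 ELISA read-out of HLA-DR on human lung bronchial epithelial primary cells, measured 24 h post-dosing. Both increases and decreases were scored relative to DMSO vehicle.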

Read-out in test [13]: Vascular cell adhesion molecule 1 (VCAM1), VCAM1 (gene 7412)
As to the kind of experiment: BSK_4H_VCAM1: BioMAP Diversity Plus: 4H Assay for Vascular cell adhesion molecule 1 (VCAM1) Biomarker Activity (AID 2283033).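 On outcome: cell-surface VCAM-1 protein measured by ELISA.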 Particulars: primary human endothelial cells (HUVEC); actives raise or lower the signal. The procedure, abridged:
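ELISA read-out of VCAM-1 on human umbilical vein endothelium 24 hours after chemical dosing; gain or loss of signal was fitted relative to DMSO, with sulforhodamine B staining of parallel cultures flagging overt cytotoxicity.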

Read-out in test [14]: Interferon-gamma inducible Protein 10 (IP10), CXCL10 (gene 3627)
As to the kind of experiment: BSK_BE3C_IP10: BioMAP Diversity Plus: BE3C Assay for Interferon-gamma inducible Protein 10 (IP10) Biomarker Activity (AID 2283034). Particulars: primary human bronchial epithelial cells; actives raise or lower the signal. The procedure, abridged:
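Chemical is dosed onto human lung bronchial epithelial primary cells, cultures are incubated 24 h, and IP-10 is then quantified by ELISA. Gain or loss of signal is fitted in both directions relative to DMSO.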

Read-out in test [15]: Monokine induced gamma interferon (MIG), CXCL9 (gene 4283)
In words: BSK_BE3C_MIG: BioMAP Diversity Plus: BE3C Assay for Monokine induced gamma interferon (MIG) Biomarker Activity (AID 2283035).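 Further: MIG protein measured by ELISA in BE3C cultures after 24 h of dosing.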 Particulars: primary human bronchial epithelial cells; actives raise or lower the signal. The procedure, abridged: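 MIG level was determined by ELISA after 24 h chemical treatment of primary human bronchial epithelial cells. Values were fitted bidirectionally with DMSO as the negative control and activity baseline.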

Read-out in test [16]: Transforming growth factor beta 1 (TGFb1), TGFB1 (gene 7040)
As to the kind of experiment: BSK_BE3C_TGFb1: BioMAP Diversity Plus: BE3C Assay for Transforming growth factor beta 1 (TGFb1) Biomarker Activity (AID 2283036;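 further: TGF-b1 protein level measured by ELISA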). Particulars: primary human bronchial epithelial cells; actives raise or lower the signal. In a few lines: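 Primary human lung bronchial epithelial cells; compound exposure 24 h; TGF-b1 by ELISA; bidirectional fit, DMSO baseline. Parallel SRB total-protein staining for cytotoxicity.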

Read-out in test [17]: urokinase plasminogen activator (uPA), PLAU (gene 5328)
In words: BSK_BE3C_uPA: BioMAP Diversity Plus: BE3C Assay for urokinase plasminogen activator (uPA) Biomarker Activity (AID 2283038).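 Further: uPA protein level quantified by ELISA in cell cultures; uPA read one day after compound addition.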 Particulars: primary human bronchial epithelial cells; actives raise or lower the signal. In a few lines: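 Bronchial epithelial cells (human, primary); chemical 24 h; uPA by ELISA; bidirectional fit vs DMSO. SRB (0.1%, after 10% TCA fixation, 560 nm) in parallel cultures for cytotoxicity.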

Read-out in test [18]: Urokinase-type plasminogen activator receptor (uPAR), PLAUR (gene 5329)
In words: BSK_BE3C_uPAR: BioMAP Diversity Plus: BE3C Assay for Urokinase-type plasminogen activator receptor (uPAR) Biomarker Activity (AID 2283039).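 On outcome: cells exposed to compound for one day before measurement.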 Particulars: primary human bronchial epithelial cells; actives raise or lower the signal. The procedure, abridged: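 Human bronchial epithelial primary cells; chemical exposure 24 h; uPAR by ELISA; bidirectional fit vs DMSO control.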

Read-out in test [19]: Plasminogen activator inhibitor-1 (PAI1), SERPINE1 (gene 5054)
As to the kind of experiment: BSK_BE3C_PAI1: BioMAP Diversity Plus: BE3C Assay for Plasminogen activator inhibitor-1 (PAI1) Biomarker Activity (AID 2283037). Particulars: primary human bronchial epithelial cells; actives raise or lower the signal. The procedure, abridged:
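Primary human lung bronchial epithelial cells; chemical dosing; 24 h; PAI-1 measured by ELISA; bidirectional fit referenced to DMSO as negative control.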

Active and inactive are the calls of the source. How the source made its calls: active means hit-call score of the fitted dose curve at least 0.9, where 1 is the maximum; inactive means score below 0.9.

The term AC50 denotes the concentration at which the activity in the assay is half-maximal. In the case of `CCc1cccc(CC)c1N(COC)C(=O)CCl`, the result in test [1], in test [2], in test [4], in test [8], in [9] and in [10] was inactive. For the same molecule, the result in [11], in [15], in test [16], in [17] and in [18] was inactive. Further, the AC50 in test [3] is 20 µM (active); in test [5], 39 µM (active); in test [6], 14.9 µM (active); in [7] it was 14.8 µM (active); in test [12] it was 33.4 µM (active); in test [13] it was 15.3 µM (active). Further, in [14], the AC50 was 31.8 µM (active).

For the molecule `CCOP(=O)(OCC)Oc1cc(C)nc(C(C)C)n1`, the result in test [1], in test [2], in test [3], in test [4], in [6] and in test [7] was inactive. For the same molecule, the result in [8], in test [9], in [10], in [11], in [12] and in test [13] was inactive. The outcome in test [14], in test [15], in test [16], in [17] and in test [18] was inactive. For the same molecule, the AC50 in test [5] was 39 µM (active).

As to `CCCCOC(=O)[C@@H](C)Oc1ccc(Oc2ccc(C#N)cc2F)cc1`, the outcome in test [1], in test [2], in test [3], in test [4], in test [5] and in [6] was inactive. In addition, the outcome in test [7], in test [8], in test [9], in test [10], in test [11] and in test [12] was inactive. The outcome in [13], in test [14], in [15], in [16], in test [19] and in test [17] was inactive. The AC50 in test [18] is 0.811 µM (active).

With `N#CSCSC#N`, the AC50 is 11.7 µM (active) in [1]; 10.8 µM (active) in test [2]; 4.78 µM (active) in test [3]; 5.45 µM (active) in test [5]; 5.1 µM (active) in test [6]; 10.2 µM (active) in [7]. The AC50 in test [9] is 13.5 µM (active); in test [10], 5.82 µM (active); in test [13] it was 6.29 µM (active). Moreover, the result in test [4], in [8], in test [11], in [12], in test [14] and in test [15] was inactive. Besides, the outcome in [16], in test [17] and in [18] was inactive.

Turning to `CCOP(=S)(OCC)SCCSCC`, the result in test [1], in [2], in test [3], in test [4], in test [6] and in test [7] was inactive. The result in [8], in test [9], in test [10], in test [11], in test [12] and in [13] was inactive. Besides, the outcome in test [14], in test [15], in [16], in test [17] and in [18] was inactive. The AC50 in test [5] was 9.8 µM (active).
